Molecules are shown by their SMILES. Inconclusive results are not listed. Calls of active or inactive are those of the source. The calls were made as follows: active = hit-call score of the fitted dose curve at least 0.9, where 1 is the maximum; inconclusive = response in the unintended direction; inactive = score below 0.9.

Experiment [1] deals with human Aurora Kinase A - serine/threonine-protein Kinase 6 (AurA), AURKA (gene 6790) (UniProt O14965). In words: NVS_ENZ_hAurA: NovaScreen (NVS) Enzymatic Assay for human Aurora Kinase A - serine/threonine-protein Kinase 6 (AurA) (AID 2283142). The procedure, abridged:
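Cell-free enzymatic assay with human Aurora A, 1 hour after dosing. Fluorescent substrate turnover detected after electrophoretic mobility shift separation of substrate and product. Screened at 25 uM, actives retested in concentration-response up to 50 uM.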

The target in experiment [2] is human Raf-1 Proto-Oncogene, serine/threonine Kinase (RAF1), RAF1 (gene 5894) (UniProt P04049). Put plainly: NVS_ENZ_hRAF1: NovaScreen (NVS) Enzymatic Assay for human Raf-1 Proto-Oncogene, serine/threonine Kinase (RAF1) (AID 2283216). The procedure, abridged:
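Cell-free recombinant kinase with specific fluorescent substrate, product separated by electrophoretic mobility shift; read 1 h after dosing. Primary screen at 25 uM in duplicate; hits then run in concentration-response up to 50 uM, fitted as loss of signal versus DMSO.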

For experiment [3], the target named is human Tyrosine Protein Kinase Receptor Tie-2 (Tie2), TEK (gene 7010) (UniProt Q02763). Put plainly: NVS_ENZ_hTie2: NovaScreen (NVS) Enzymatic Assay for human Tyrosine Protein Kinase Receptor Tie-2 (Tie2) (AID 2283225). The procedure, abridged:
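Recombinant human Tie2 kinase activity was read cell-free by fluorescence with electrophoretic mobility shift, 1 hour after dosing. The screen used 25 uM in duplicate, then concentration-response up to 50 uM. Signal loss was scored against DMSO.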

Experiment [4] is described as follows: ATG_M_32_XSP2: Attagene TRANS-FACTORIAL Multi-Species (XSP2) HepG2 Assay for M19 Transcription Factor (Internal Marker) (AID 2283826). Summed up: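 Transfected HepG2 (multiplexed GAL4-UAS reporters), 24 h chemical exposure, 3 nM 6-alpha-fluorotestosterone + 1.5 nM norgestrel added. RNA → oligo(dT) RT → PCR → 6-FAM primer extension → HpaI cut → CE. Fitted upward vs DMSO.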

The target in experiment [5] is human Epidermal Growth Factor Receptor (EGFR), EGFR (gene 1956) (UniProt P00533). In words: NVS_ENZ_hEGFR: NovaScreen (NVS) Enzymatic Assay for human Epidermal Growth Factor Receptor (EGFR) (AID 2283151). Summed up: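 Cell-free kinase assay, fluorescence plus electrophoretic mobility shift separating substrate and product, read 1 hour after dosing; loss of signal vs DMSO. Duplicate screen at 25 uM, then concentration-response to 50 uM.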
Chain of human Epidermal Growth Factor Receptor (EGFR), EGFR (gene 1956) (P00533 whole entry, looked up): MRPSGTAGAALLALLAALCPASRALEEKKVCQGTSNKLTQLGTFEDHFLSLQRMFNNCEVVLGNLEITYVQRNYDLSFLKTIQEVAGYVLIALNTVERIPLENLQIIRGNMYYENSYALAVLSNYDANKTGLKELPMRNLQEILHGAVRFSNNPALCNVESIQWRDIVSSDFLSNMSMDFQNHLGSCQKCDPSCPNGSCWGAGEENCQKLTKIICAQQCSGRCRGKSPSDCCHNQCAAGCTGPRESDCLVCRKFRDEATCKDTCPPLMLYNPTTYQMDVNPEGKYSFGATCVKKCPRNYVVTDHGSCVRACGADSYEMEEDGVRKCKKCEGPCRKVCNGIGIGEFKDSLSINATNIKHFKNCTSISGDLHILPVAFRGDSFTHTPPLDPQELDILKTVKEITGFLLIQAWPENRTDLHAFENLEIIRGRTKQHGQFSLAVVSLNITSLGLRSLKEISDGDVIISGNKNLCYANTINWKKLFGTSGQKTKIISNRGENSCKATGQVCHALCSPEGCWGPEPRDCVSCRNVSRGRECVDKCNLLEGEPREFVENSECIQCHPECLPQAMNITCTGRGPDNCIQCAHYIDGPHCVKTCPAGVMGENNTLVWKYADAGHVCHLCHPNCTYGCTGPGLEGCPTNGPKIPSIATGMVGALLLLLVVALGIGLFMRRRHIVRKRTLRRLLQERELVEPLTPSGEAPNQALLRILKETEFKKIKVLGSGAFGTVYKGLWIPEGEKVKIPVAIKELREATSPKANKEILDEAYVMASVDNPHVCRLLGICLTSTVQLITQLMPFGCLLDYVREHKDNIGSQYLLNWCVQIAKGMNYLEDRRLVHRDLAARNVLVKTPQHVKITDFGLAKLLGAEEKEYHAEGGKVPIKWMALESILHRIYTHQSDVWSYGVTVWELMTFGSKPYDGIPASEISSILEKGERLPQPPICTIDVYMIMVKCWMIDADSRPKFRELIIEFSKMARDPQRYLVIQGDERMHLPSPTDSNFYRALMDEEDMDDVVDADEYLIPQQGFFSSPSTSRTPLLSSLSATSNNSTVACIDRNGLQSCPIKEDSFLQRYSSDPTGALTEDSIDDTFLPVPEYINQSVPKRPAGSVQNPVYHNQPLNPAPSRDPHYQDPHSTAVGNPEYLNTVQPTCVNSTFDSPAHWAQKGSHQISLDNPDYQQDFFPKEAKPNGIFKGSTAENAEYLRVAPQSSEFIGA

Experiment [6] addresses human Fibroblast Growth Factor Receptor 1 (FGFR1), FGFR1 (gene 2260) (UniProt P11362). Put plainly: NVS_ENZ_hFGFR1: NovaScreen (NVS) Enzymatic Assay for human Fibroblast Growth Factor Receptor 1 (FGFR1) (AID 2283159). Summed up:
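Cell-free recombinant kinase with fluorescent substrate, product separated by electrophoretic mobility shift; read 1 hour after dosing, loss of signal relative to DMSO. Initial screen in duplicate at 25 uM, actives followed in concentration series.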

For experiment [7], the target named is human Phosphatase and Tensin Homolog (PTEN), PTEN (gene 5728) (UniProt P60484). Put plainly: NVS_ENZ_hPTEN: NovaScreen (NVS) Enzymatic Assay for human Phosphatase and Tensin Homolog (PTEN) (AID 2283203). Summed up: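 Cell-free recombinant human PTEN with fluorescent substrate; product separated by electrophoretic mobility shift and read by fluorescence 1 h after dosing. Primary screen in duplicate at 25 uM, actives followed in concentration series versus DMSO.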
Chain of human Phosphatase and Tensin Homolog (PTEN), PTEN (gene 5728) (P60484 whole entry, looked up): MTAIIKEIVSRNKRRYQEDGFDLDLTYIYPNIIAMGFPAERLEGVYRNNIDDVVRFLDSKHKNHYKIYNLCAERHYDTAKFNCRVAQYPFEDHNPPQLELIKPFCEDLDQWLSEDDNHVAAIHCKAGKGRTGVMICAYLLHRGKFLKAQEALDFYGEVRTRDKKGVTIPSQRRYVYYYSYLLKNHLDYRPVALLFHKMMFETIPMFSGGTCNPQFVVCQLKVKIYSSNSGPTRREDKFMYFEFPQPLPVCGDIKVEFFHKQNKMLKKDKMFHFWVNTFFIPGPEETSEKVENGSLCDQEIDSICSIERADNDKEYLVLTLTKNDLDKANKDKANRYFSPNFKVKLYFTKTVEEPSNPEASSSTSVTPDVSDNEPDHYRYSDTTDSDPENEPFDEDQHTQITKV

The target in experiment [8] is human Protein Tyrosine Phosphatase Non-receptor Type 2 (PTPN2), PTPN2 (gene 5771) (UniProt P17706). In words: NVS_ENZ_hPTPN2: NovaScreen (NVS) Enzymatic Assay for human Protein Tyrosine Phosphatase Non-receptor Type 2 (PTPN2) (AID 2283207). The procedure, abridged:
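Cell-free recombinant enzyme with fluorescent substrate, product separated by electrophoretic mobility shift; read 1 h after dosing. Primary screen single concentration (25 uM) in duplicate; actives followed in concentration series; loss of signal versus DMSO.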

Experiment [9] concerns the target rat Acetylcholinesterase (AChE), Ache (gene 83817) (UniProt P37136). Put plainly: NVS_ENZ_rAChE: NovaScreen (NVS) Enzymatic Assay for rat Acetylcholinesterase (AChE) (AID 2283233). Summed up: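 Rat brain membrane acetylcholinesterase activity measured colorimetrically 0.33 h after compound addition, loss of signal relative to DMSO. Primary screen in duplicate at 25 uM; actives re-run as concentration-response with 50 uM top concentration.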

In experiment [10] the target is rat Oxytocin Receptor (OXT), Oxtr (gene 25342) (UniProt P70536). Put plainly: NVS_GPCR_rOXT: NovaScreen (NVS) G Protein-Coupled Receptor Assay for rat Oxytocin Receptor (OXT) (AID 2283330). Summed up:
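Radioligand displacement on rat uterine membranes, 1 h incubation, filter-based scintillation counting. Chemicals were screened in duplicate at 25 uM, and those passing threshold were retested in concentration-response up to 50 uM. Loss of binding was fitted versus DMSO.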

In experiment [11] the test system is rat Monoamine Oxidase, MAO-A, Peripheral (MAOAP), gene 29253. Put plainly: NVS_ENZ_rMAOAP: NovaScreen (NVS) Enzymatic Assay for rat Monoamine Oxidase, MAO-A, Peripheral (MAOAP) (AID 2283237). Summed up: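 Rat liver mitochondrial membranes served as the MAO-A source, with enzyme activity measured by radiometric scintillation counting 1.17 hours after dosing. Loss of signal was fitted against DMSO; primary screen used 25 uM in duplicate, follow-up used concentration series.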

Experiment [12] deals with human NIMA (Never In Mitosis Gene A)-Related Kinase 2 (NEK2), NEK2 (gene 4751) (UniProt P51955). In words: NVS_ENZ_hNEK2: NovaScreen (NVS) Enzymatic Assay for human NIMA (Never In Mitosis Gene A)-Related Kinase 2 (NEK2) (AID 2283188). The procedure, abridged:
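Cell-free NEK2 enzyme activity after 1 h exposure, read by fluorescence with electrophoretic mobility shift separating substrate and product. Primary screen in duplicate at 25 uM; actives then run as concentration series. Loss of signal versus DMSO scored.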

The target in the next experiment is PPP2CA (gene 5515) (UniProt P67775). Put plainly: NVS_ENZ_hPPP2CA: NovaScreen (NVS) Enzymatic Assay for human Protein Phosphatase 2 Aatalytic subunit Alpha (PPP2CA) (AID 2283199). The procedure, abridged:
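Recombinant human PPP2CA with fluorescent substrate; product separated from substrate by electrophoretic mobility shift, read 1.33 h after dosing. Duplicate single-point at 25 uM, then singleton concentration-response up to 50 uM; loss of signal versus DMSO.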

The target of experiment [13] is human Matrix Metalloproteinase-1 (MMP1), MMP1 (gene 4312) (UniProt P03956). Put plainly: NVS_ENZ_hMMP1: NovaScreen (NVS) Enzymatic Assay for human Matrix Metalloproteinase-1 (MMP1) (AID 2283181). Summed up: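 Human MMP1 enzyme activity measured by fluorescence 1 h after dosing, cell-free, with a specific substrate. Screened in duplicate at 25 uM; hits (e.g. 30% inhibition) run in concentration-response up to 50 uM; loss of signal versus DMSO.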

Chain of human Fibroblast Growth Factor Receptor 1 (FGFR1), FGFR1 (gene 2260) (P11362 whole entry, looked up): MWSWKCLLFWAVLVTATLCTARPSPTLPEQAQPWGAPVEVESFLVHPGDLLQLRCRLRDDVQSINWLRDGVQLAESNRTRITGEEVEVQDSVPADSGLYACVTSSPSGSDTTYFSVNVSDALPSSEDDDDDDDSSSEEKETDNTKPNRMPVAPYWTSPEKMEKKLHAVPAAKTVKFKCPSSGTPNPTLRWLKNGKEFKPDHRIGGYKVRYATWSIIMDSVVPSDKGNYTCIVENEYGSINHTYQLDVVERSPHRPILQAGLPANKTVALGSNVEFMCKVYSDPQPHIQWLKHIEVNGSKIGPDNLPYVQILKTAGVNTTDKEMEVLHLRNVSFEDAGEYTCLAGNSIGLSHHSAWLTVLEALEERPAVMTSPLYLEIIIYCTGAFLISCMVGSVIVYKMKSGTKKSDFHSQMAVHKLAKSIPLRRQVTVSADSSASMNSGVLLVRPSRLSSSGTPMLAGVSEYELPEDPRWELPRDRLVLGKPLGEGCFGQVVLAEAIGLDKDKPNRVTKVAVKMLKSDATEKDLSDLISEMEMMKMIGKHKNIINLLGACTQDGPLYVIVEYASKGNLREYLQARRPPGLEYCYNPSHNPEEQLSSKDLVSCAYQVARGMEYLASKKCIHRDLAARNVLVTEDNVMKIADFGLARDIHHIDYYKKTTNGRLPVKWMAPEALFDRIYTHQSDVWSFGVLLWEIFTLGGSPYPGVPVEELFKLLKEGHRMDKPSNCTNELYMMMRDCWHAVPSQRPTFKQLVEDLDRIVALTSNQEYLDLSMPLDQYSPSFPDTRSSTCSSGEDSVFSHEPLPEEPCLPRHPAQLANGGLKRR
Chain of human Tyrosine Protein Kinase Receptor Tie-2 (Tie2), TEK (gene 7010) (Q02763 whole entry, looked up): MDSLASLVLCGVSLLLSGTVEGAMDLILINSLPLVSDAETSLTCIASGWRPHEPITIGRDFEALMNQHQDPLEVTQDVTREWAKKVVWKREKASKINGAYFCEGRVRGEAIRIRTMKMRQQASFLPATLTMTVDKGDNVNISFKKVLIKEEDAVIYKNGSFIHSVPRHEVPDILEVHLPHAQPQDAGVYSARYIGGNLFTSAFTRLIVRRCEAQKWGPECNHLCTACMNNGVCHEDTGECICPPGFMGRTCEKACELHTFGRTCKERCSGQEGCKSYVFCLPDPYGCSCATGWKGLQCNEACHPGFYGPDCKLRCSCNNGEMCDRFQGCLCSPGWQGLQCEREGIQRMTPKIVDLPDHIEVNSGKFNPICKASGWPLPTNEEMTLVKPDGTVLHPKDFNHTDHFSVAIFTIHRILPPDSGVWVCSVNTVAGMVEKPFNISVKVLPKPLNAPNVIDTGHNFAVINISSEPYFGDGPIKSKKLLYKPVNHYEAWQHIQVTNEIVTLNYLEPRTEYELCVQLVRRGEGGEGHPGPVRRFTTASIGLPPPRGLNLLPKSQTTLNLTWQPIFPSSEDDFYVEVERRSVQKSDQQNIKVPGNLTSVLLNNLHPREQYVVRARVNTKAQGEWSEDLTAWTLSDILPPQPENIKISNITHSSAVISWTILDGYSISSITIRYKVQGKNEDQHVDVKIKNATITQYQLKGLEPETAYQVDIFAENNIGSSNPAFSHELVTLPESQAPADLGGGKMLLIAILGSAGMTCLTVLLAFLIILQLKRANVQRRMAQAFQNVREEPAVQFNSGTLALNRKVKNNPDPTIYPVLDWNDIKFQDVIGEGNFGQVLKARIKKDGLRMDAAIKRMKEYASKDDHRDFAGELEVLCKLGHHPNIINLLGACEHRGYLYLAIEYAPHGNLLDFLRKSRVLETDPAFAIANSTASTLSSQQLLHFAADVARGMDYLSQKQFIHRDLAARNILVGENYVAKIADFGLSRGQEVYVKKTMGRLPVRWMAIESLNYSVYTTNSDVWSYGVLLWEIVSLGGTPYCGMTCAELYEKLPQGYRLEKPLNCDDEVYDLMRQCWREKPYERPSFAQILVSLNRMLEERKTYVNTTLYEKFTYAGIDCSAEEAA
Chain of human Protein Tyrosine Phosphatase Non-receptor Type 2 (PTPN2), PTPN2 (gene 5771) (P17706 whole entry, looked up): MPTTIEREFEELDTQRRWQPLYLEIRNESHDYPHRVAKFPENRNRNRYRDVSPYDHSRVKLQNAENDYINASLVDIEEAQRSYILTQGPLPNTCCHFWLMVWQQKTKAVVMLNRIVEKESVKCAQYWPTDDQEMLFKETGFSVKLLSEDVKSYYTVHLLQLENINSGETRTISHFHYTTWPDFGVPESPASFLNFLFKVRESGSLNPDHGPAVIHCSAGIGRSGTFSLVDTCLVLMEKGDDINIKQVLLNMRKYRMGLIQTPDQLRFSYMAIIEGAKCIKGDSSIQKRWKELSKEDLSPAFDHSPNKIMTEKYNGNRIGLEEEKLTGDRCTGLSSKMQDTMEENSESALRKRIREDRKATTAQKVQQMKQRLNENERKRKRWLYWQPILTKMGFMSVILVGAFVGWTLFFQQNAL
Chain of human Raf-1 Proto-Oncogene, serine/threonine Kinase (RAF1), RAF1 (gene 5894) (P04049 whole entry, looked up): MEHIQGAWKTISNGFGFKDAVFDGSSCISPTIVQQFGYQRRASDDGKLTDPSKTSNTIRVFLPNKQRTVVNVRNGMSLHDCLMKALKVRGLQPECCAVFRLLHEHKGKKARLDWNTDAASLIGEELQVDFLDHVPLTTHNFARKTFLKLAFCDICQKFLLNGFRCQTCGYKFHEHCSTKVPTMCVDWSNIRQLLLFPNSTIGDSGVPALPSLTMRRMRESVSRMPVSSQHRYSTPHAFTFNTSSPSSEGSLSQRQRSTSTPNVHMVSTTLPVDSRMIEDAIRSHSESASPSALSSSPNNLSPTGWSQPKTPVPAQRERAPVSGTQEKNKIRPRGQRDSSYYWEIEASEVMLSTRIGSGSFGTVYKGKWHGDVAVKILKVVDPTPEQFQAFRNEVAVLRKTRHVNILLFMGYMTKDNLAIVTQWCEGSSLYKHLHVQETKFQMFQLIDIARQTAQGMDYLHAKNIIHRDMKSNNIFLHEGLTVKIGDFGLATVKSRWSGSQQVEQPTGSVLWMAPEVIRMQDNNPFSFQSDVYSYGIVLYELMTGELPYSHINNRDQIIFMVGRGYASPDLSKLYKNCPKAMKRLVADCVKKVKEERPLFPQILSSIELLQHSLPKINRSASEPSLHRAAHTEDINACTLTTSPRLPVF
Chain of human Aurora Kinase A - serine/threonine-protein Kinase 6 (AurA), AURKA (gene 6790) (O14965 whole entry, looked up): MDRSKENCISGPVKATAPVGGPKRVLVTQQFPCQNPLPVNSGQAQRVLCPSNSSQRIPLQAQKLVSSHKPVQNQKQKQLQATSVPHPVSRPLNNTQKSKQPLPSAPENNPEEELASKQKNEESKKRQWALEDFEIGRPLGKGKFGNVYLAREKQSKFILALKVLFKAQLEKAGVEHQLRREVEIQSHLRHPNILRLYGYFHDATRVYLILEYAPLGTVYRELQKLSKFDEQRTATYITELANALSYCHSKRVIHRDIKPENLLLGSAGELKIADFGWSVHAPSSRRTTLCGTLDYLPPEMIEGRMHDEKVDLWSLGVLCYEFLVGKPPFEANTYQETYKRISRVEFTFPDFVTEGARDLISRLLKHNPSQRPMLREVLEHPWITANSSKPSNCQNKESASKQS

A word on the AC50: it is the concentration giving half of the maximal activity seen. `N[C@@H](Cc1cc(I)c(Oc2ccc(O)c(I)c2)c(I)c1)C(=O)O`: the AC50 in experiment [1] is 4.51 µM (active). Moreover, the call in experiment [2], in experiment [3] and in [4] was inactive.
For `Cc1ncc([C@@H](CCCCCCc2ccc3c(n2)NCCC3)CC(=O)O)cn1`, the compound was classed as inactive in experiment [1], in experiment [5], in [6], in [7], in experiment [8] and in experiment [2]. Moreover, the call in [3] was inactive.
Turning to `O=C(O)c1cc(N=Nc2ccc(S(=O)(=O)Nc3ccccn3)cc2)ccc1O`, the compound was called inactive in experiment [1], in experiment [6], in [8], in [2] and in [3]. Further, the AC50 in experiment [5] was 3.95 µM (active).
Consider `CCCCCCCC=O`, for which the result in experiment [6] and in experiment [9] was inactive.
As for `CCO[Si](CCCNC(N)=O)(OCC)OCC`, the compound was classed as inactive in experiment [5] and in experiment [2].
As to `CC[C@H](C)C(=O)O[C@H]1C[C@H](O)C=C2C=C[C@H](C)[C@H](CC[C@@H](O)C[C@@H](O)CC(=O)O)[C@H]21`, the outcome in [6], in experiment [7], in [3] and in [10] was inactive.
Turning to `CCCCC(CC)COC(=O)CCCCC(=O)OCc1ccccc1` (stereo not given), the compound was classed as inactive in experiment [6] and in experiment [3].
With `CCCCCCC(=O)O`, the result in [6] was inactive.
As to `COc1ccc2sc(C(=O)Nc3nnn[nH]3)c(OC(C)C)c2c1`, the AC50 in [1] was 9.98 µM (active); in experiment [2] it was 25 µM (active). Moreover, the result in [6] and in experiment [3] was inactive.
Turning to `c1cc(-c2ccncc2)ccn1`, the compound was classed as inactive in experiment [6].
As to `O=C(N[C@@H](c1ccccc1)[C@@H]1CCCCN1)c1cccc(C(F)(F)F)c1Cl`, the compound was called inactive in [1] and in [11].
For `O=C(O)c1cccc(Oc2ccccc2)c1`, the compound was classed as inactive in experiment [1], in [5], in experiment [6] and in experiment [7].
Turning to `O=C(O)c1ccccc1`, in [6], the result was inactive.
On to `O=C(O)CC(O)C(=O)O` (stereo not given), for which the compound was called inactive in [1] and in [8].
As for `Cc1nc(-c2ccccn2)ncc1C(=O)Nn1cc(C)c2cc(F)ccc21`, the call (in [1]; in [6]; in experiment [12]; with PPP2CA (gene 5515); in experiment [3]) was inactive.
`O=C(N[C@@H](Cc1ccccc1)[C@@H](O)C(=O)N1C[C@@H](O)[C@@H](O)C1)c1cc2cc(Cl)ccc2[nH]1`: the call in experiment [13] was inactive.
Consider `O=[N+]([O-])c1ccc(CO)cc1`, for which the outcome in experiment [7] was inactive.
As for `CCc1cc(C2=C(C(=O)O)N(c3ccccc3C(F)(F)F)S(=O)(=O)c3ccccc32)cc2c1OCO2`, the AC50 in experiment [13] was 12.3 µM (active).

Values taken from PubChem BioAssay (EPA / NIEHS).
